The whole screen tested about 5,500 compounds, of which about 2,000 (36%) were called active. Inconclusive results (about 18%) are left out. Rule as the data show it: active = normalized growth mostly below about 0.91 (no sharp cut-off); inconclusive = no clear call, values can overlap the other calls; inactive = mostly above about 0.92. Some of the results follow.
Assay: chemical genetic growth profiling, strain panel (AID 1159580);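 also: tested at 20 µM; growth read once vehicle control cultures reached saturation at 30 °C; 1 = growth at the plate median or of vehicle wells; lower values mean less growth of the strain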
Conditions: growth OD
[1] = S. cerevisiae deletion strains, locus YAL013W, strain DEP1, hits give low values
[2] = S. cerevisiae deletion strains, locus YBR229C, strain ROT2, hits give low values
[3] = S. cerevisiae deletion strains, locus YDL101C, strain DUN1, hits give low values
[4] = S. cerevisiae deletion strains, locus YDL134C, strain PPH21, hits give low values
[5] = S. cerevisiae deletion strains, locus YDR150W, strain NUM1, hits give low values
[6] = S. cerevisiae deletion strains, locus YEL061C, strain CIN8, hits give low values
[7] = S. cerevisiae deletion strains, locus YGR078C, strain PAC10, hits give low values
[8] = S. cerevisiae deletion strains, locus YGR229C, strain SMI1, hits give low values
[9] = S. cerevisiae deletion strains, locus YHR030C, strain SLT2, hits give low values
[10] = S. cerevisiae deletion strains, locus YHR087W, strain rtc3, hits give low values
[11] = S. cerevisiae deletion strains, locus YJR043C, strain POL32, hits give low values
[12] = S. cerevisiae deletion strains, locus YJR075W, strain HOC1, hits give low values
[13] = S. cerevisiae deletion strains, locus YLR039C, strain RIC1, hits give low values
[14] = S. cerevisiae deletion strains, locus YLR058C, strain SHM2 (second series), hits give low values
[15] = S. cerevisiae deletion strains, locus YLR085C, strain ARP6, hits give low values
[16] = S. cerevisiae deletion strains, locus YLR262C, strain YPT6, hits give low values
[17] = S. cerevisiae deletion strains, locus YML094W, strain GIM5, hits give low values
[18] = S. cerevisiae deletion strains, locus YMR219W, strain ESC1, hits give low values
[19] = S. cerevisiae deletion strains, locus YMR263W, strain SAP30, hits give low values
[20] = S. cerevisiae deletion strains, locus YNL128W, strain TEP1, hits give low values
[21] = S. cerevisiae deletion strains, locus YNL153C, strain GIM3, hits give low values
[22] = S. cerevisiae deletion strains, locus YNL298W, strain CLA4 (second series), hits give low values
[23] = S. cerevisiae deletion strains, locus YNL322C, strain KRE1, hits give low values
[24] = S. cerevisiae deletion strains, locus YNR030W, strain Alg12, hits give low values
[25] = S. cerevisiae deletion strains, locus YOL006C, strain TOP1, hits give low values
[26] = S. cerevisiae deletion strains, locus YPL055C, strain LGE1, hits give low values
[27] = S. cerevisiae deletion strains, locus YPL241C, strain CIN2, hits give low values
[28] = S. cerevisiae deletion strains, locus YPR135W, strain CTF4, hits give low values
[29] = S. cerevisiae strains, strain wild type, hits give low values
[30] = S. cerevisiae deletion strains, locus YKL190W, strain CNB1, hits give low values

Measured: normalized growth

CCCCCc1ccc(C(=O)O/N=C\c2c(Cl)cccc2Cl)cc1
inactive: [1] 0.966 | [2] 0.941 | S. cerevisiae deletion strains, locus YCL061C, strain MRC1, hits give low values 0.933 | [3] 1.01 | [4] 0.936 | [5] 1.01 | [7] 0.959 | [9] 1.01 | [10] 0.939 | [11] 0.962 | [12] 0.982 | [13] 0.84 | [14] 0.943 | [15] 0.943 | [16] 0.82 | [17] 0.98 | [18] 0.95 | [19] 1.03 | [20] 0.962 | [22] 0.969 | [23] 0.947 | [24] 0.958 | [25] 0.796 | [26] 0.943 | [27] 0.963 | [28] 1.07 | [29] 0.919
active: [6] 0.902 | [8] 0.929 | [21] 0.92

O=[N+]([O-])c1cnc(Sc2n[nH]c(-c3cccs3)n2)s1
active: [1] 0.488 | [2] 0.258 | [3] 0.23 | [5] 0.347 | [6] 0.612 | [7] 0.214 | [9] 0.312 | [10] 0.377 | [11] 0.602 | [12] 0.224 | [30] 0.715 | [13] 0.426 | [14] 0.404 | [15] 0.152 | [16] 0.596 | [17] 0.573 | [18] 0.35 | [19] 0.194 | [20] 0.876 | [21] 0.215 | [22] 0.352 | [23] 0.927 | [24] 0.508 | [26] 0.126 | [27] 0.36 | [28] 0.319
inactive: [8] 0.974

N[C@H](C(=O)O)[C@H]1C[C@@H]1C(=O)O
inactive: S. cerevisiae deletion strains, locus YAL040C, strain CLN3, hits give low values 1.11 | S. cerevisiae deletion strains, locus YCL061C, strain MRC1 (second series), hits give low values 1.01 | S. cerevisiae deletion strains, locus YDR363W, strain ESC2, hits give low values 1.03 | S. cerevisiae deletion strains, locus YER002W, strain NOP16, hits give low values 1.01 | [7] 1.02 | [19] 1.01 | [21] 1.02 | S. cerevisiae deletion strains, locus YNL175C, strain NOP13, hits give low values 1 | S. cerevisiae deletion strains, locus YNL197C, strain WHI3, hits give low values 1.06 | S. cerevisiae deletion strains, locus YNL224C, strain SQS1, hits give low values 0.996 | S. cerevisiae deletion strains, locus YOR083W, strain WHI5 (second series), hits give low values 1.03 | [27] 1.01

N[C@H](C(=O)O)[C@@H]1CC(Cl)=NO1
inactive: S. cerevisiae deletion strains, locus YMR307W, strain GAS1, hits give low values 0.671 | S. cerevisiae deletion strains, locus YOL012C, strain htz1 0.224
active: [1] 0.796 | S. cerevisiae deletion strains, locus YBR021W, strain FUR4, hits give low values 1.27 [resistant] | [2] 0.629 | S. cerevisiae deletion strains, locus YCL029C, strain bik1, hits give low values 0.258 | S. cerevisiae deletion strains, locus YDL035C, strain GPR1, hits give low values 0.321 | S. cerevisiae deletion strains, locus YDL074C, strain BRE1, hits give low values 0.48 | [3] 0.23 | [4] 0.355 | S. cerevisiae deletion strains, locus YDL185W, strain tfp1, hits give low values 0.149 | S. cerevisiae deletion strains, locus YDL192W, strain arf1, hits give low values 0.24 | S. cerevisiae deletion strains, locus YDR101C, strain arx1, hits give low values 0.287 | [5] 0.605 | S. cerevisiae deletion strains, locus YDR162C, strain NBP2, hits give low values 0.318 | S. cerevisiae deletion strains, locus YDR318W, strain mcm21, hits give low values 0.199 | S. cerevisiae deletion strains, locus YDR388W, hits give low values 0.191 | S. cerevisiae deletion strains, locus YDR502C, strain sam2, hits give low values 0.2 | [6] 0.409 | S. cerevisiae deletion strains, locus YER110C, hits give low values 0.451 | S. cerevisiae deletion strains, locus YER155C, strain BEM2, hits give low values 0.464 | S. cerevisiae deletion strains, locus YER167W, strain BCK2, hits give low values 0.288 | S. cerevisiae deletion strains, locus YGL078C, strain dbp3, hits give low values 0.238 | S. cerevisiae deletion strains, locus YGL086W, strain mad1, hits give low values 0.267 | S. cerevisiae deletion strains, locus YGL248W, strain PDE1, hits give low values 0.331 | [7] 0.437 | S. cerevisiae deletion strains, locus YGR135W, strain pre9, hits give low values 0.234 | [8] 0.197 | S. cerevisiae deletion strains, locus YGR252W, strain gcn5, hits give low values 0.508 | [9] 0.478 | S. cerevisiae deletion strains, locus YHR079C, strain IRE1 (second series), hits give low values 0.186 | S. cerevisiae deletion strains, locus YHR094C, strain hxt1, hits give low values 0.275 | S. cerevisiae deletion strains, locus YHR129C, strain ARP1, hits give low values 0.481 | S. cerevisiae deletion strains, locus YHR200W, strain rpn10, hits give low values 0.376 | S. cerevisiae deletion strains, locus YIL066C, strain RNR3, hits give low values 0.468 | S. cerevisiae deletion strains, locus YIL073C, strain SPO22, hits give low values 0.39 | S. cerevisiae deletion strains, locus YIL125W, strain kgd1, hits give low values 0.185 | S. cerevisiae deletion strains, locus YIR030C, strain dcg1, hits give low values 0.26 | S. cerevisiae deletion strains, locus YJL095W, strain BCK1, hits give low values 0.287 | S. cerevisiae deletion strains, locus YJL134W, strain LCB3, hits give low values 0.605 | S. cerevisiae deletion strains, locus YJL168C, strain set2, hits give low values 0.541 | S. cerevisiae deletion strains, locus YJL187C, strain SWE1 (second series), hits give low values 0.345 | [11] 0.267 | [12] 0.52 | S. cerevisiae deletion strains, locus YKL009W, strain mrt4, hits give low values 0.381 | S. cerevisiae deletion strains, locus YKL068W, hits give low values 0.433 | S. cerevisiae deletion strains, locus YKL085W, strain MDH1 (second series), hits give low values 0.214 | S. cerevisiae deletion strains, locus YKL085W, strain MDH1, hits give low values 0.214 | [30] 0.446 | S. cerevisiae deletion strains, locus YKR001C, strain vps1, hits give low values 0.189 | [13] 0.45 | S. cerevisiae deletion strains, locus YLR058C, strain SHM2, hits give low values 0.398 | S. cerevisiae deletion strains, locus YLR102C, strain apc9, hits give low values 0.28 | [16] 0.516 | S. cerevisiae deletion strains, locus YLR268W, strain sec22, hits give low values 0.174 | S. cerevisiae deletion strains, locus YLR330W, strain CHS5, hits give low values 0.388 | S. cerevisiae deletion strains, locus YLR342W, strain FKS1 (second series), hits give low values 0.573 | S. cerevisiae deletion strains, locus YLR371W, strain rom2, hits give low values 0.505 | S. cerevisiae deletion strains, locus YLR418C, strain cdc73, hits give low values 0.468 | S. cerevisiae deletion strains, locus YML016C, strain PPZ1, hits give low values 0.364 | S. cerevisiae deletion strains, locus YML032C, strain rad52, hits give low values 0.238 | S. cerevisiae deletion strains, locus YML124C, strain tub3, hits give low values 0.302 | S. cerevisiae deletion strains, locus YMR078C, strain ctf18, hits give low values 0.352 | S. cerevisiae deletion strains, locus YMR223W, strain ubp8, hits give low values 0.22 | [19] 0.619 | S. cerevisiae deletion strains, locus YNL067W, strain RPL9B, hits give low values 0.353 | [20] 0.29 | [21] 0.504 | S. cerevisiae deletion strains, locus YNL233W, strain BNI4, hits give low values 0.419 | S. cerevisiae deletion strains, locus YNL250W, strain rad50, hits give low values 0.246 | S. cerevisiae deletion strains, locus YNL271C, strain bni1, hits give low values 0.188 | S. cerevisiae deletion strains, locus YNL298W, strain CLA4, hits give low values 0.319 | S. cerevisiae deletion strains, locus YNL307C, strain MCK1, hits give low values 0.0999 | [23] 0.457 | S. cerevisiae deletion strains, locus YNR052C, strain pop2, hits give low values 0.11 | [25] 0.495 | S. cerevisiae deletion strains, locus YOL147C, strain pex11, hits give low values 0.27 | S. cerevisiae deletion strains, locus YOR061W, strain CKA2, hits give low values 0.483 | S. cerevisiae deletion strains, locus YOR069W, strain VPS5, hits give low values 0.447 | S. cerevisiae deletion strains, locus YOR136W, strain idh2, hits give low values 0.272 | S. cerevisiae deletion strains, locus YOR144C, strain elg1, hits give low values 0.352 | S. cerevisiae deletion strains, locus YOR184W, strain ser1, hits give low values 0.152 | S. cerevisiae deletion strains, locus YOR316C, strain cot1, hits give low values 0.359 | [26] 0.448 | [27] 0.571 | S. cerevisiae deletion strains, locus YPR119W, strain clb2, hits give low values 0.335 | S. cerevisiae deletion strains, locus YPR141C, strain kar3, hits give low values 0.272 | S. cerevisiae deletion strains, locus YPR163C, strain tif3, hits give low values 0.307 | S. cerevisiae deletion strains, locus YPR167C, strain met16, hits give low values 0.392 | S. cerevisiae deletion strains, strain wtn01, hits give low values 0.212 | [29] 0.351

— PubChem BioAssay AID1159580 (chemical genetic matrix, 2015)
